# Data as given in article PMC5540273 (PLoS ONE, 2017).
# What was measured:
# [1] = test system: EPHB2
# [2] = test system: EPHB6
# [3] = test system: ERBB2
# [4] = test system: ERBB4
# [5] = test system: T1, ERK8
# T1 construct: gene MAPK15
# [6] = test system: T2, ERK1
# T2 construct: gene MAPK3
# [7] = test system: T3, ERK5
# T3 construct: gene MAPK7
# [8] = test system: EPHA7
# [9] = test system: EPHA8
# [10] = test system: ERN1
# 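Also: kd values determined as follow-up on hits from a single-replicate KINOMEscan panel screen.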
structure (smiles),measurement,setting,value
Nc1n[nH]c2nnc(-c3ccccc3)cc12 [SB-517389],Kd,[1],> 10000 nM
Cl.Cn1ccc(-c2cccc(Nc3ccnc4cc(-c5nccs5)ccc34)c2)n1 [GW525701],Kd,[2],82 nM
OCCOCCn1ccc2ncnc(Nc3ccc(Oc4cccc(Cl)c4)c(Cl)c3)c21,Kd,[3],2.9 nM
same,Kd,[4],77 nM
O=c1cc(N2CCOCC2)nc2n(Cc3cccc(Cl)c3)ccn12 [GSK2296823],Kd,[4],> 10000 nM
Fc1cccc(COc2ccc(Nc3ncnc4nn5ccccc5c34)cc2Cl)c1 [GW689066],Kd,[3],24 nM
same,Kd,[4],160 nM
O=C(CCO)NCCn1ccc2ncnc(Nc3ccc(Oc4cccc(C(F)(F)F)c4)c(Cl)c3)c21,Kd,[3],0.88 nM
same,Kd,[4],100 nM
c1ccc(-c2ccc3c(-c4ccnc(Nc5ccc6c(c5)OCCO6)n4)cnn3n2)cc1 [GW818941],Kd,[5],670 nM
Nc1nc(-c2ccc3c(N)n[nH]c3c2)cc(N2CCC[C@@H](C(=O)Nc3ccccc3)C2)n1.O=C(O)C(F)(F)F.O=C(O)C(F)(F)F [GSK2288359],Kd,[6],5300 nM
CCc1nc(-c2cccc(C)c2)c(-c2ccnc(NC(=O)c3ccccc3)c2)s1,Kd,[2],7600 nM
O=C(Nc1ccccc1F)NC1CCN(c2ccnc(Nc3ccc(F)cc3)n2)C1 (stereo not drawn) [GSK1379722],Kd,[6],> 10000 nM
Cl.c1ccc(Cn2ncc3cc(Nc4ncnc5ccccc45)ccc32)cc1 [GW273749],Kd,[3],11 nM
same,Kd,[4],61 nM
Cl.Fc1ccccc1COc1ccc(Nc2ncnc3ccc(-c4nnc(C(F)(F)F)o4)cc23)cc1Cl [GW424170],Kd,[3],110 nM
Cl.O=S(=O)(c1cccc(F)c1)c1ccc(Nc2ncnc3cc(Br)sc23)cc1Cl [GSK306886],Kd,[3],95 nM
Cc1ccc(C)c(NC(=O)NCCNc2ccnc(Nc3ccc(F)cc3)n2)c1 [GSK1379878],Kd,[7],> 10000 nM
Oc1ccc2ncnc(Nc3ccc(OCc4ccccc4)cc3)c2c1 [GI262866],Kd,[3],27 nM
Cc1ccc(O)cc1Nc1cc(C(F)(F)F)nc2ccc(-c3ccncc3)cc12 [GW630823],Kd,[8],> 10000 nM
Cn1ccc2ncnc(Nc3ccc(Oc4cccc(Cl)c4)c(Cl)c3)c21,Kd,[8],> 10000 nM
same,Kd,[9],> 10000 nM
same,Kd,[3],1.2 nM
same,Kd,[4],74 nM
COc1cc2ncnc(Nc3ccc(OCc4ccccc4Br)c(Cl)c3)c2cc1OC.Cl [GI261590],Kd,[3],17 nM
same,Kd,[4],27 nM
O=C(Nc1n[nH]c2nc(-c3ccco3)c(Br)cc12)c1ccc(CN2CCCC2)cc1.O=C(O)[C@H](O)[C@@H](O)C(=O)O [SB-742352],Kd,[2],160 nM
CS(=O)(=O)CCNCc1ccc(-c2ccc3ncnc(Nc4ccc(OCc5ccccc5)c(Cl)c4)c3c2)o1.Cl [GW574783],Kd,[3],2.8 nM
same,Kd,[4],28 nM
CC(C)(C)OC(=O)NC1CCCN(c2cc(-c3ccc4c(N)n[nH]c4c3)nc(N)n2)C1 (stereo not drawn) [GSK2286096],Kd,[1],> 10000 nM
Clc1cc(Nc2ncnc3cc[nH]c23)ccc1OCc1ccccn1,Kd,[3],9 nM
Fc1cccc(COc2ccc(Nc3ncnc4sc(-c5ccc[nH]5)cc34)cc2Cl)c1 [GW707818],Kd,[3],100 nM
same,Kd,[4],560 nM
Fc1cccc(COc2ccc(Nc3ncnc4cc[nH]c34)cc2Cl)c1,Kd,[3],2.2 nM
same,Kd,[4],320 nM
Cc1ccc(NC(=O)c2cccc(C#N)c2)cc1-c1ccc(C(=O)Nc2ccncc2)cc1 [GSK1398463],Kd,[7],> 10000 nM
Cl.c1ccc(Cn2ccc3cc(Nc4ncnc5ccccc45)ccc32)cc1 [GW275568],Kd,[3],14 nM
same,Kd,[4],140 nM
CS(=O)(=O)CCNCc1nc(-c2ccc3ncnc(Nc4ccc(OCc5cccc(F)c5)c(Cl)c4)c3c2)cs1.Cl [GW583340],Kd,[3],5.9 nM
same,Kd,[4],26 nM
O=C(Nc1ccccc1)Nc1ccc(Oc2ccc3nccn3n2)cc1,Kd,[10],> 10000 nM
CCc1nc(-c2cccc(N(C)S(=O)(=O)c3ccccc3)c2)c(-c2ccnc(Nc3ccc(N4CCN(C(C)=O)CC4)nc3)n2)s1 [GSK1645895],Kd,[2],24 nM
